According to PubChem BioAssay (NCATS):
Inconclusive results are not listed. The source made the active and inactive calls. Unless noted, calls follow the shape of the dose curve; as a rule, active = well fitted curve in the direction sought with a large enough effect; inconclusive = small, poorly fitted or top-dose-only effect, or another doubt; inactive = no such curve, though single readings can be large; an effect the other way counts as inactive or inconclusive.

Experiments:
[1] = target: Lysosomal acid glucosylceramidase (Homo sapiens) (UniProt P04062); assay: Glucocerebrosidase-p2 (AID 348; in the data active = potency below about 10 µM; also: potency is read from the fitted curve at half-maximal effect); settings: purified GBA, blue fluorogenic substrate, 40 min
Outline: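 Normal human glucocerebrosidase (0.2 nM) with blue fluorogenic substrate (80 uM final) in citrate/phosphate pH 5.9 with 10mM sodium taurocholate, 0.01% tween-20; 40 min RT, NaOH/glycine stop; fluorescence Ex 365/Em 440; AC50 from a titration from 0.6 nM upwards.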

[2] = AP1 Signaling Pathway (AID 357; active = well fitted curve in either direction with a large enough effect, not every such curve was filed as active;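 also: ME-180 reporter cells stimulated with EGF at its EC50 level; % is scaled to controls: 0 for no effect and ±100 for the full control effect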); settings: ME-180 AP-1-bla reporter, EGF-induced, beta-lactamase ratio, 5 h; at 7.69 µM (top of the series) unless noted
Outline: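 Titration-series screen for positive or negative modulators of EC50 EGF-induced signaling in ME-180 cells carrying an AP-1-driven beta-lactamase reporter. After 5 hours at 37 degrees Celsius, CCF4 460nm/530nm emission ratio gave %Activity; AC50 values derived.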

[3] = target: Cytochrome P450 1A2 (Homo sapiens) (UniProt P05177); assay: p450-cyp1a2 (AID 410; calls by dose curve; also: potency is read from the fitted curve at half-maximal effect); settings: recombinant CYP1A2, luciferin-ME demethylation, luminescence; series mostly up to 57 µM
Outline: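 Luminescent demethylation readout: Luciferin-ME (100uM, equal to Km) turned over by 20nM CYP1A2 for 60 min at room temperature after NADPH regeneration addition, following 10 min compound preincubation. Normalization used 57 uM furafylline as full inhibition.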

[4] = NFAT Signaling Pathway (AID 444; active = well fitted curve in either direction with a large enough effect, not every such curve was filed as active;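 also: carbachol stimulus at about its EC50 of 1 µM final; % is scaled to controls: 0 for no effect and ±100 for the full control effect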); settings: Jurkat NFAT-bla M1, carbachol, beta-lactamase ratio, 5 h; at 7.69 µM (top of the series) unless noted
Outline: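 Read-out: CCF4 FRET ratio (460 nm/530 nm) after 1 h RT dye loading, used for %activity and AC50 from titration series. Cells: Jurkat NFAT-β-lactamase/M1 line, treated with compound plus 1 uM carbachol for 5 h, 37 °C.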

[5] = Stat Signaling Pathway (AID 446; active = well fitted curve in either direction with a large enough effect, not every such curve was filed as active;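 also: ME-180 cervical cancer cells given 40 pM IL-6 alongside compound; SIE-controlled beta-lactamase reporter measured as 460/530 nm FRET emission ratio; % is scaled to controls: 0 for no effect and ±100 for the full control effect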); settings: ME-180 SIE beta-lactamase reporter, IL-6 stimulated, 5 h; at 7.69 µM (top of the series) unless noted
Outline: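 Emission at 460 and 530 nm (excitation 405 nm) reports SIE-controlled beta-lactamase in ME-180 cells. Cells received compound with 40 pM IL-6 for 5 hrs at 37 C; data scaled between 300 pM IL-6 and 125 nM JAK-inhibitor controls.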

[6] = target: Glucocorticoid receptor (Homo sapiens) (UniProt P04150); assay: GR-GFP Redistribution (AID 450;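 active = compounds whose dose series gives a full or clear partial fitted curve of increased nuclear translocation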; also: potency is read from the fitted curve at half-maximal effect); settings: U2OS GR-GFP nuclear translocation, laser cytometry, 2 h
[7] = target: Glucocorticoid receptor (Homo sapiens) (UniProt P04150); assay: GR-EFC Redistribution (AID 451; calls by dose curve; also: potency is read from the fitted curve at half-maximal effect); settings: CHO-K1 GR-EFC translocation, beta-gal luminescence, 2 h
Outline: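 Translocation of GR-ED fusion to nuclear EA restores b-gal, read by luminescence after 1 h room-temperature detection. Engineered CHO-K1 biosensor cells, 1,000/well, exposed 2 h at 37 C to titrations up to 46 uM final.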

[8] = target: Mitogen-activated protein kinase 10 (Mus musculus) (UniProt Q61831); assay: JNK3 AlphaScreen Assay (AID 530; active = well fitted curve in either direction with a large enough effect, not every such curve was filed as active;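 also: kinase came from lysate of stimulated human HepG2 cells; signal reports phosphorylation of biotinylated GST-cJun 1-79 at Ser73 with 10 µM ATP; % is scaled to controls: 0 for no effect and ±100 for the full control effect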); settings: JNK3 lysate, c-Jun phosphorylation; series mostly up to 57.1 µM
Outline: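 qHTS titrations with 15 min compound pre-incubation before adding ATP (10 uM final). Read-out: AlphaScreen of Ser73-phosphorylated biotin-GST-cJun using HepG2 lysate JNK3 activated by IL-1β and TNFα.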

[9] = target: 3',5'-cyclic-AMP phosphodiesterase 4B (Homo sapiens) (UniProt Q07343); assay: qHTS Assay for Inhibitors of PDE-IV (AID 607; active = well fitted activation curve with a large enough effect in the main read-out, with a control signal flat, not every such curve was filed as active; also: % of control where 0% means no effect); settings: HEK293 ACTOne CNG channel cells, membrane potential fluorescence; series mostly up to 22.9 µM
Outline: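 The readout is membrane depolarisation from a cAMP-sensing CNG channel, detected with a potential dye at ex 535/em 590. Cells were HEK293-derived (endogenous PDE-IV) at 1000 cells/well, titrated up to 22.9 uM final.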

[10] = target: Cytochrome P450 3A4 (Homo sapiens) (UniProt P08684); assay: qHTS Assay for Activators of Cytochrome P450 3A4 (AID 885); settings: recombinant CYP3A4, Luciferin-PPXE luminescence, 60 min; series mostly up to 57.1 µM; also: nearly all actives have a fitted effect of over 65% in size; also: potency is read from the fitted curve at half-maximal effect
Outline: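 Activators are scored by enhanced luminescence from CYP3A4 conversion of luciferin-PPXE (25uM, equal to KM) to luciferin, after 60 min at RT with an NADPH-regenerating system.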

[11] = qHTS Assay for Lipid Storage Modulators (AID 1519; calls by dose curve); settings: Drosophila S3 cells, BODIPY lipid droplet/cell ratio, laser cytometry, cells loaded with oleic acid; for activity change, negative = inhibition: at 57.5 µM (top of the series)
Outline: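 Cells seeded at 5,000 per well were treated with compounds over a concentration series and loaded with oleic acid (400 uM, as added). Lipid droplet fluorescence (488 nm excitation, 500-530 nm channel) was read by laser-scanning cytometry and normalized to 20 uM Triacsin C.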

[12] = target: Dual specificity protein kinase CLK4 (Homo sapiens) (UniProt Q9HAZ1); assay: qHTS Assay for Inhibitors of CDC-like Kinase 4 (Kinase-Glo Assay) (AID 1770); settings: recombinant Clk4, Kinase-Glo ATP depletion luminescence; series mostly up to 66.7 µM; also: nearly all actives have a fitted effect of over 65% in size; also: potency is read from the fitted curve at half-maximal effect
Outline: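 Inhibition was judged from remaining ATP, measured by Ultra-Glo luciferase bioluminescence after Clk4 (25 nM) had acted on RS peptide at 1 uM ATP for 4.5 hours, room temperature.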

[13] = target: Dual specificity protein kinase CLK4 (Homo sapiens) (UniProt Q9HAZ1); assay: qHTS Assay for Inhibitors of CDC-like Kinase 4 (ADP-Glo Assay) (AID 1771); settings: recombinant CLK4, ADP-Glo luminescence; series mostly up to 80 µM; also: nearly all actives have a fitted effect of over 70% in size; also: potency is read from the fitted curve at half-maximal effect
Outline: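 ADP production was read by ADP-Glo luminescence after residual ATP depletion, following 1 h room-temperature reaction of 25 nM Clk4, 1 uM ATP and 100 uM RS peptide with MgCl2, EGTA, DTT and Triton X-100.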

[14] = target: Dual specificity protein kinase CLK4 (Homo sapiens) (UniProt Q9HAZ1); assay: qHTS Assay for Inhibitors of CDC-like Kinase 4 (ADP-FP Assay) (AID 1795); settings: Transcreener ADP fluorescence polarization; series mostly up to 50 µM;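 also: recombinant human CLK4 phosphorylating RS repeat peptide at 1 µM ATP; % is scaled to controls: 0 for no effect and ±100 for the full control effect; nearly all actives have a fitted effect of over 60% in size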
Outline: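 Inhibition of ADP formation by 6.25 nM Clk4 is measured using 1 uM ATP and 100 uM RS repeat peptide over one hour. Produced ADP displaces a fluorescent tracer from antibody, lowering polarization.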

[15] = target: Ubiquitin carboxyl-terminal hydrolase 1 (Homo sapiens) (UniProt O94782); assay: Inhibitors of USP1/UAF1: Pilot qHTS (AID 504865); settings: purified USP1/UAF1, Ub-rhodamine cleavage fluorescence; series mostly up to 54.9 µM;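 also: rhodamine fluorescence freed from ubiquitin-rhodamine substrate followed over time; top concentration of the series differs between compounds; % is scaled to controls: 0 for no effect and ±100 for the full control effect; nearly all actives have a fitted effect of over 35% in size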
Outline: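 Kinetic fluorescence assay: 1nM USP1/UAF1, 15 min compound preincubation, then 150nM Ub-Rho; 480/540 nm.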

[16] = Primary qHTS for small molecule stabilizers of the endoplasmic reticulum resident proteome: Secreted ER Calcium Modulated Protein (SERCaMP) assay (AID 1508630); settings: SH-SY5Y GLuc-SERCaMP (Gaussia luciferase released on ER calcium loss) secretion, thapsigargin, luminescence; series mostly up to 38.4 µM; also: % is scaled to controls: 0 for no effect and ±100 for the full control effect
Outline: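 The SH-SY5Y reporter protocol was run at 3 concentrations up to 38.3 uM (primary) or 11 concentrations (follow-up): 16 h compound, 100 nM thapsigargin for 4 h, then extracellular luciferase luminescence.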

[17] = qHTS Assay for Identification of Small Molecule Agonists for Hypoxia Response Element Signaling Pathway (AID 914; active = well fitted activation curve with a large enough effect in the signal ratio, with a control signal flat, not every such curve was filed as active; the % refers to the signal ratio; also: % of control where 0% means no effect); settings: ME-180 (cervical carcinoma) HRE-bla reporter, beta-lactamase ratio, CoCl2, 17 h; activation: stronger effect = higher value
Outline: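 AC50 values come from titration-series %Activity, taken as the 460/530nm ratio of CCF4 fluorescence (excitation 405nm). CellSensor HRE-bla ME-180 cells were treated 17 hours at 37 C with compound plus an EC50 level of CoCl2.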

[18] = target: Cytochrome P450 3A4 (Homo sapiens) (UniProt P08684); assay: qHTS Assay for Inhibitors and Substrates of Cytochrome P450 3A4 (AID 884); settings: recombinant CYP3A4, Luciferin-PPXE luminescence; series mostly up to 57.1 µM; also: nearly all actives have a fitted effect of over 50% in size; also: potency is read from the fitted curve at half-maximal effect
Outline: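 Luminescent readout of luciferin produced by CYP3A4 (20 nM) dealkylation of Luciferin-PPXE, 25 uM (its KM). NADPH-driven reaction ran 60 min at RT after 10 min compound preincubation; data scaled to 57 uM ketoconazole as 100% inhibition.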

[19] = target: Cytochrome P450 2C9 (Homo sapiens) (UniProt P11712); assay: qHTS Assay for Inhibitors and Substrates of Cytochrome P450 2C9 (AID 883); settings: recombinant CYP2C9, luciferin-H luminescence, 60 min; series mostly up to 57.1 µM; also: potency is read from the fitted curve at half-maximal effect; nearly all actives have a fitted effect of over 60% in size
Outline: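 Inhibition of CYP2C9 is scored as loss of luminescence, with 57uM sulphaphenazole defining 100% inhibition. Substrate Luciferin-H is used at 100uM, equal to its KM; enzyme at 10nM in 25mM KPO4, 60 min at 37C with NADPH regeneration.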

[20] = measured here: cell count channel max response
[21] = measured here: lipid channel max response

Chain of Cytochrome P450 3A4 (Homo sapiens) (P08684 whole entry, looked up): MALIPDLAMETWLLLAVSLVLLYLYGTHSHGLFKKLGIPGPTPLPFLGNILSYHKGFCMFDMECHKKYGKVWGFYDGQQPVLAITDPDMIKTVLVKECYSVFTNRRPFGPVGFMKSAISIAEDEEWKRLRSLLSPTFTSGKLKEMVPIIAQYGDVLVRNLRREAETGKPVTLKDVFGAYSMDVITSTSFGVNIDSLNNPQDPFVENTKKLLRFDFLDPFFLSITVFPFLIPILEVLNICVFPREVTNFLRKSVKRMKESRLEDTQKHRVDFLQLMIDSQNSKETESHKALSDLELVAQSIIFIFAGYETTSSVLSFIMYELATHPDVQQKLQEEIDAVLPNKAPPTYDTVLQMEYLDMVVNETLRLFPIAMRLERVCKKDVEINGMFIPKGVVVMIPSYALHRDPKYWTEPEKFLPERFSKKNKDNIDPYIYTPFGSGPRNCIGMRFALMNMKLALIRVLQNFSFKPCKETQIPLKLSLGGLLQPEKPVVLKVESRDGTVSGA
Chain of Dual specificity protein kinase CLK4 (Homo sapiens) (Q9HAZ1 whole entry, looked up): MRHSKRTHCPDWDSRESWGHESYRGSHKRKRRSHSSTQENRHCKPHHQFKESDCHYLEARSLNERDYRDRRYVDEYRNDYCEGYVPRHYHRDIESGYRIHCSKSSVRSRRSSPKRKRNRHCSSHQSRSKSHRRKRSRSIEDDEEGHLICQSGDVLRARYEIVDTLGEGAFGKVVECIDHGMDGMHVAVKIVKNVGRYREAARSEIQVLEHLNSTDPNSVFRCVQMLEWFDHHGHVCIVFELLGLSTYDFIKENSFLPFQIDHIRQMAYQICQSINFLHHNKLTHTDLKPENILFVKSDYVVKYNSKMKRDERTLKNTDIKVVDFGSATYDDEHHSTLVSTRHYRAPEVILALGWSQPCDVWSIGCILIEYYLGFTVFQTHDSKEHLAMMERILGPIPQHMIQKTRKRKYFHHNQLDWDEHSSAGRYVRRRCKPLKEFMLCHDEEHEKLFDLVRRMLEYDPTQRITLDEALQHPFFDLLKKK
Chain of Cytochrome P450 1A2 (Homo sapiens) (P05177 whole entry, looked up): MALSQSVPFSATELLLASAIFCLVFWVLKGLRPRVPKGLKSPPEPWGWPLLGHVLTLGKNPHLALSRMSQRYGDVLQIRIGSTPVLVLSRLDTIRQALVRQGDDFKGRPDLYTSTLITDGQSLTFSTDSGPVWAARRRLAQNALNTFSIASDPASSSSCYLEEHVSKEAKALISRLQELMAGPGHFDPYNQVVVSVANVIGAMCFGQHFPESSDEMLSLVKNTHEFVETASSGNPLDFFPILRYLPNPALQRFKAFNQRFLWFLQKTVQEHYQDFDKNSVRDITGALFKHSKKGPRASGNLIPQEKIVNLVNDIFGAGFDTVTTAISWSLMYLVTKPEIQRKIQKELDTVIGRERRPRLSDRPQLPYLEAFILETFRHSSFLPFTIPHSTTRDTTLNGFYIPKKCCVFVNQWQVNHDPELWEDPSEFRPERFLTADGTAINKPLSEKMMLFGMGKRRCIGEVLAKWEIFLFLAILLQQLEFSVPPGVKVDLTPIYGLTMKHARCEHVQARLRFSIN
Chain of Lysosomal acid glucosylceramidase (Homo sapiens) (P04062 whole entry, looked up): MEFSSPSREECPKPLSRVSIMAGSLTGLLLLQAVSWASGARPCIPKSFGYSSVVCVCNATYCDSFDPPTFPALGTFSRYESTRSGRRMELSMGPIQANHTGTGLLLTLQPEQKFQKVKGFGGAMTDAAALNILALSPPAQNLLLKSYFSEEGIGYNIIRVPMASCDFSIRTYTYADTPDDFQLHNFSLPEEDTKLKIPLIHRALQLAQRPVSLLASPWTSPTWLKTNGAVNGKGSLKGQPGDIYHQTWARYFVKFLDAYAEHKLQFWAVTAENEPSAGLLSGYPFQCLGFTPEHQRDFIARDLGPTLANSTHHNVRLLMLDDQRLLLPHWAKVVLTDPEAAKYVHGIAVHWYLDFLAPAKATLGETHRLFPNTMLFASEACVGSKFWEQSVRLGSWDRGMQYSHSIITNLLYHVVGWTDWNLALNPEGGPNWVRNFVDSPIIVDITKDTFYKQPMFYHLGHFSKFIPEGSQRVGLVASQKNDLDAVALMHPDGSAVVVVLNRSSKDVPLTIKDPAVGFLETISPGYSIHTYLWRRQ
Chain of Ubiquitin carboxyl-terminal hydrolase 1 (Homo sapiens) (O94782 whole entry, looked up): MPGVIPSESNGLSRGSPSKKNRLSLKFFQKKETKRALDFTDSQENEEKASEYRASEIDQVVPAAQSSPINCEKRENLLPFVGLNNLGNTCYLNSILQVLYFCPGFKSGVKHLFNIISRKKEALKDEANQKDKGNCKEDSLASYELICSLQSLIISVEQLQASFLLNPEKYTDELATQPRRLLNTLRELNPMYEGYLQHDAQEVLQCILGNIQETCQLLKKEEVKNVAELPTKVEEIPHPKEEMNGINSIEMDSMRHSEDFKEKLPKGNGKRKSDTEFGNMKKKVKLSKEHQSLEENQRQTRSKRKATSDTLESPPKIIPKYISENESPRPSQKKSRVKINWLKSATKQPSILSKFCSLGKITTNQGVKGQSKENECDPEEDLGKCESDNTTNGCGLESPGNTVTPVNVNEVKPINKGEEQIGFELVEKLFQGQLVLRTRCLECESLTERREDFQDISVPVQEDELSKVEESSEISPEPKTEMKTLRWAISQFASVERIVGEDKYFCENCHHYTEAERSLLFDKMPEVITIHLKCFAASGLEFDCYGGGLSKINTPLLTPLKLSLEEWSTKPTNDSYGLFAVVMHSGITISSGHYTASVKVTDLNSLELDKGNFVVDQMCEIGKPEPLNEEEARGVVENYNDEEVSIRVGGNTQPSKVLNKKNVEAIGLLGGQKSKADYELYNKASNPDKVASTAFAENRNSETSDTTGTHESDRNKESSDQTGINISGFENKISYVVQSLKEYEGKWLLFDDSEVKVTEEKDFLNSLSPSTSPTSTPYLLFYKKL
Chain of Glucocorticoid receptor (Homo sapiens) (P04150 whole entry, looked up, the tested form may be a part): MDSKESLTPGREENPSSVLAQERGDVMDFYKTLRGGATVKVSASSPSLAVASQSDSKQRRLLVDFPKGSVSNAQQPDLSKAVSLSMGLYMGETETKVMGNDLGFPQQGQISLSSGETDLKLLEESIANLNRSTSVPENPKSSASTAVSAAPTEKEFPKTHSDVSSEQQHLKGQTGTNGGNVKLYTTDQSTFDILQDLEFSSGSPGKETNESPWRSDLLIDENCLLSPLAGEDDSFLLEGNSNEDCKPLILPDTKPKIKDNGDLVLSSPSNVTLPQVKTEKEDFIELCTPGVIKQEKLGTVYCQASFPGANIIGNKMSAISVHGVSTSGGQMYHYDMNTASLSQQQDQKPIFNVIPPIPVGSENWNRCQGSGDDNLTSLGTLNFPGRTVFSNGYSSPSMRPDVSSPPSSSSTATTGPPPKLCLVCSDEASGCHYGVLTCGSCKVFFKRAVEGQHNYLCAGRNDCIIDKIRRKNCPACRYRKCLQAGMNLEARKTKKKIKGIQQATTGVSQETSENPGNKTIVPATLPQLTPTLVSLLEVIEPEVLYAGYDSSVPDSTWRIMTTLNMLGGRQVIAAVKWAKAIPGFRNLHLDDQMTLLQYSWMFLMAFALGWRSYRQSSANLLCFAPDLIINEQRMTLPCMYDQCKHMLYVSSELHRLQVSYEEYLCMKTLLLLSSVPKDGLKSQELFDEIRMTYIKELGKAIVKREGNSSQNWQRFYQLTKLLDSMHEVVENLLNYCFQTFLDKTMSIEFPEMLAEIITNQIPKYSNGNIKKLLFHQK
Chain of 3',5'-cyclic-AMP phosphodiesterase 4B (Homo sapiens) (Q07343 whole entry, looked up): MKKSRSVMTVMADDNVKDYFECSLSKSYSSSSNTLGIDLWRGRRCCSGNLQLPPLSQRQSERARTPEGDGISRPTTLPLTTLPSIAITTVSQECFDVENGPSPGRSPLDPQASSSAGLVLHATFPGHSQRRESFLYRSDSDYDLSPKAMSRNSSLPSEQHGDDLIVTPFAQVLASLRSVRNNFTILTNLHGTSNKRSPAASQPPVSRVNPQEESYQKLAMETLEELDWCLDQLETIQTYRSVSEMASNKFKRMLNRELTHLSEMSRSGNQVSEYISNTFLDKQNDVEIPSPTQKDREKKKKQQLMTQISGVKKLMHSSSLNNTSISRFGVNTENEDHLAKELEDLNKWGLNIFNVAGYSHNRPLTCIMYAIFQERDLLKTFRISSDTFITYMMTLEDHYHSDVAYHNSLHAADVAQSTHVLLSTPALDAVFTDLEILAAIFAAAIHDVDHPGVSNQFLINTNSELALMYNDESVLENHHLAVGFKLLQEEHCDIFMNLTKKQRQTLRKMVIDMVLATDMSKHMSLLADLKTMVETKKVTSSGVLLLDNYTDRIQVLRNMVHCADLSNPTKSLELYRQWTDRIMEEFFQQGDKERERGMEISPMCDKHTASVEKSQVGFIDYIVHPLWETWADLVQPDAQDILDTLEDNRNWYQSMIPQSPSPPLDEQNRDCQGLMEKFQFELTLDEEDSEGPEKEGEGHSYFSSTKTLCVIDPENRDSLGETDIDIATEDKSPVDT
Chain of Cytochrome P450 2C9 (Homo sapiens) (P11712 whole entry, looked up): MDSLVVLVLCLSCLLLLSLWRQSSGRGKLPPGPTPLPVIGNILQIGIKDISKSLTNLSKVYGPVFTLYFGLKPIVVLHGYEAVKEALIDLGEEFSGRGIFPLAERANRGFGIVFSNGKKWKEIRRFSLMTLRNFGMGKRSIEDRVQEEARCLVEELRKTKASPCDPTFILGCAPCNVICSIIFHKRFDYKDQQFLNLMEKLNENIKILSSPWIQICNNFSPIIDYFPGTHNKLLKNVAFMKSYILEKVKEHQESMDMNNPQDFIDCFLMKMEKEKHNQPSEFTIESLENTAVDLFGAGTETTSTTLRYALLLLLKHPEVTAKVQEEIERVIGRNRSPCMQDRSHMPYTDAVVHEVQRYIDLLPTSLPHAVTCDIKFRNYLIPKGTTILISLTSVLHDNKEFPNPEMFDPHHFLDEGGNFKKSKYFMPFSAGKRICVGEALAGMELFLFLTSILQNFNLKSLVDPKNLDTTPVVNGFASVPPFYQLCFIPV

CN(C)C(=O)c1ccc(-c2ccc3ncnc(N(C)C)c3c2)cc1
inactive: Potency [1] > 11.4 µM | activity change, negative = inhibition [2] -20.2% | activity change, negative = inhibition [4] 9.63% | activity, negative = inhibition [5] -6.55% | Potency [6] > 46 µM | Potency [7] > 46 µM | outcome [8] | Potency [9] | Potency [10] | activity change, negative = inhibition [11] 4.12% | Potency [14] | Potency [15] | Potency [16]
active: Potency [3] 20 µM | Potency [12] 25.1 µM | Potency [13] 28.2 µM
22.2%: max response [11, 21]
19.1%: max response [11, 20]

COCCn1c(=O)c(-c2ccccc2)nc2cnc(OC)nc21
inactive: Potency [1] > 11.4 µM | activity change, negative = inhibition [2] -2.69% | activity change, negative = inhibition [4] -14.5% | activity, negative = inhibition [5] -12.2% | Potency [6] > 9.22 µM | Potency [7] > 46 µM | outcome [8] | Potency [9] | Potency [10] | activation [17] -14.2% | activity change, negative = inhibition [11] 5.61% | Potency [12] | Potency [13] | Potency [14] | Potency [15] | Potency [16]
16.8%: max response [11, 20]
21.9%: max response [11, 21]
active: Potency [3] 1 µM

FC(F)(F)c1ccccc1-c1cc(NCc2ccccc2)ncn1
active: Potency [3] 12.6 µM | Potency [10] 10 µM
inactive: Potency [1] > 11.4 µM | activity change, negative = inhibition [2] -15.2% | activity change, negative = inhibition [4] -0.248% | activity, negative = inhibition [5] 4.93% | Potency [6] > 46 µM | Potency [7] > 46 µM | outcome [8] | Potency [18] | activity change, negative = inhibition [11] 5.85% | Potency [12] | Potency [13] | Potency [14] | Potency [16]
20.1%: max response [11, 21]
14.8%: max response [11, 20]

O=c1cnc2cncnc2n1Cc1ccccc1
active: Potency [3] 25.1 µM
14%: max response [11, 21]
15%: max response [11, 20]
inactive: Potency [1] > 11.4 µM | activity change, negative = inhibition [2] -12.8% | activity change, negative = inhibition [4] -13.5% | activity, negative = inhibition [5] -12.1% | Potency [6] > 9.22 µM | Potency [7] > 46 µM | outcome [8] | Potency [10] | activity change, negative = inhibition [11] 0.677% | Potency [12] | Potency [13] | Potency [14] | Potency [15] | Potency [16]

O=c1c(-c2cccs2)nc2cncnc2n1Cc1ccccc1
inactive: Potency [1] > 11.4 µM | activity change, negative = inhibition [2] -16.8% | activity change, negative = inhibition [4] 1.15% | activity, negative = inhibition [5] 7.21% | Potency [6] > 9.22 µM | Potency [7] > 46 µM | outcome [8] | Potency [10] | activity change, negative = inhibition [11] 1.03% | Potency [12] | Potency [13] | Potency [14] | Potency [15] | Potency [16]
active: Potency [3] 2.51 µM | Potency [19] 1.26 µM | Potency [18] 6.31 µM
21.4%: max response [11, 21]
22.1%: max response [11, 20]
